Calls of active or inactive are those of the source. Unless noted, no rule for the calls is given here.
How the values were obtained:
[1] = test system: XIP peptide (Xip251-270) binding; assay: XIP fragment 251-270 binding compounds – biochemical, small-molecule microarray, fluorescence 635/667 nm, 0.1 µg/mL protein, primary screen (AID 1182); conditions: fluorescent protein binding, 635 nm, higher = more signal, called active from +8 up or from −8 down
[2] = test system: XIP peptide (Xip251-270); assay: compounds binding XIP fragment 251-270 – biochemical, small-molecule microarray, fluorescence 635/667 nm, 0.5 µg/mL protein, primary screen (AID 1183); conditions: fluorescence 635 nm, higher = more signal
[3] = blood-stage malaria parasite viability loss – strain 3D7, DAPI fluorescence, 100 nL, primary screen (AID 1184);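 also: parasites grown inside human red blood cells in medium with human serum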; conditions: P. falciparum 3D7 growth, 3 d, higher = more signal
[4] = target: Homeobox protein Hox-A13 (Mus musculus) (UniProt Q62424); assay: disruptors of Hoxa13 oligonucleotide interaction – biochemical, fluorescence polarization, labeled oligonucleotide, primary screen (AID 1185); conditions: Hoxa13:DNA binding, 15 min, higher = more signal, called active from +8 up or from −8 down
[5] = blockers of DNA damage checkpoint Chk1 activation – imaging, HeLa, hydroxyurea, phospho-Chk1 antibody, percent positive cells, primary screen (AID 1186); conditions: hydroxyurea-induced phospho-Chk1 immunofluorescence imaging, higher = more signal
[6] = blockers of DNA damage checkpoint Chk1 activation – imaging, HeLa, hydroxyurea, phospho-Chk1 nuclear intensity, primary screen (AID 1187); conditions: hydroxyurea-induced phospho-Chk1 immunofluorescence imaging, higher = more signal

Homeobox protein Hox-A13 (Mus musculus), sequence (Q62424 whole entry, looked up): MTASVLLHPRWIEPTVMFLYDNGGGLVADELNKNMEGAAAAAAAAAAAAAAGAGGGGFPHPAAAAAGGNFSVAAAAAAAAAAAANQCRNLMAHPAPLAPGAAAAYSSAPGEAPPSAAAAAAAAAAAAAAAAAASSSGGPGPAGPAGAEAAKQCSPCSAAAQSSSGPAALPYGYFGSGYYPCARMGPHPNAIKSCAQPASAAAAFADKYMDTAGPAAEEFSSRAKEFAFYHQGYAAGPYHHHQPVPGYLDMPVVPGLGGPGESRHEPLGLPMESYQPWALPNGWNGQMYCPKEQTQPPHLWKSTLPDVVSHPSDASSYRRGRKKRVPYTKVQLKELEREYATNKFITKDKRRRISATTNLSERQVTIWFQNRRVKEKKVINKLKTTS

Compound	composite z-score [1]	composite z-score [2]	z-score [3]	z-score [4]	z-score [5]	z-score [6]
C=C(C(=O)CC[C@@H](OC(C)=O)c1cccc(OCCO)c1)C(C)C	0.723 (inactive)	0.436	-1.01	-4.41 (inactive)	-0.0088 (inactive)	0.158 (inactive)
CC1(C)OC[C@@]23C=C(Br)[C@@H](C[C@H]12)[C@@]1(CO1)C3=O	-0.319 (inactive)	0.0841	1.96	0.26 (inactive)	-0.54 (inactive)	-0.682 (inactive)
COc1ccc([Si](C)(C)[C@H]2[C@H](CC(=O)N3Cc4ccccc4C[C@H]3CO)O[C@@]3(C(=O)N(Cc4cccc(N5C(=O)c6cccc7cccc5c67)c4)c4ccccc43)[C@@H]2C)cc1	0.14 (inactive)	0.802	-2.45	-2.56 (inactive)	-0.887 (inactive)	-0.153 (inactive)
CC(=O)c1ccc(C(O)C2C=CC3C(=O)N(C)C(=O)C3N2NC(=O)OC(C)(C)C)cc1 (centres undefined)	2.44 (inactive)	0.763	-0.29	-1.11 (inactive)	0.976 (inactive)	0.688 (inactive)
CC(C)c1ccc(NN2C(C(O)C(C)C)C=CC3C(=O)N(c4ccccc4)C(=O)C32)cc1 (centres undefined)	1.49 (inactive)	0.778	-0.63	-1.26 (inactive)	-0.172 (inactive)	-0.0386 (inactive)
CCCCC(O)C1C=CC2C(=O)NC(=O)C2N1Nc1ccc(Cl)cc1Cl (centres undefined)	-0.0109 (inactive)	-0.405	-0.565	-4.78 (inactive)	-0.515 (inactive)	-0.438 (inactive)
CCOC(=O)C[C@H]1[C@H](OC(=O)Cc2ccc3c(c2)OCO3)[C@@H](NC(=O)c2ccccc2)c2cc(OCCCO)ccc2N1C(=O)Cc1ccc(OC)cc1	0.659 (inactive)	0.288	-1.35	-3 (inactive)	-1.29 (inactive)	-1.25 (inactive)
COC(=O)C(CC#Cc1ccc2c(c1)[C@]1(C(=O)N2)[C@H](c2ccc(O)cc2)N2[C@H](c3ccccc3)[C@H](c3ccccc3)OC(=O)[C@H]2[C@@H]1C(=O)N1CCc2cc(OC)c(OC)cc2C1)C(=O)OC	1.78 (inactive)	0.779	-2.02	-2.32 (inactive)	0.323 (inactive)	0.0329 (inactive)
COCC(=C=CC[C@@H](O)c1cccc(OCCO)c1)C[C@@H](O)COCc1ccccc1	0.0062 (inactive)	0.0674	-1.71	-3.67 (inactive)	-0.789 (inactive)	-0.407 (inactive)
CCOC(=O)C[C@H]1[C@H](OC(=O)c2ccc(-c3ccccc3)cc2)[C@@H](NC(=O)c2ccc3ccccc3c2)c2cc(OCCCO)ccc2N1C(=O)c1ccccc1	0.377 (inactive)	-0.0506	-0.633	-1.35 (inactive)	0.0034 (inactive)	0.241 (inactive)
C=CC[C@@]12N=C(c3ccc(OCCCO)cc3)O[C@@H]1c1ccccc1N(Cc1ccccc1)C2=O	0.799 (inactive)	0.797	-2.42	-2.23 (inactive)	0.0198 (inactive)	0.552 (inactive)
CC(C)C[C@@H]1NC(=O)[C@@H]2C[C@H](C(=O)NCCCC[N+](C)(C)C)[C@H](c3ccc(O)cc3)N2C1=O	1.03 (inactive)	0.858	-0.174	-1.73 (inactive)	0.757 (inactive)	0.0766 (inactive)
COC(=O)C1(CC(C)C)C=C2C(=C(C(C)C)C(=O)C2C)CN1 (centres undefined)	-0.418 (inactive)	0.172	1.24	-6.06 (inactive)	0.677 (inactive)	0.675 (inactive)
C=CCN1C(=O)[C@]2(O[C@H](CCn3cc([C@H](O)c4ccccc4)nn3)[C@@H]([Si](C)(C)c3ccc(OC)cc3)[C@@H]2C)c2cc(N3C(=O)c4cccc5cccc3c45)ccc21	0.767 (inactive)	0.312	-2.75	-3.64 (inactive)	-0.65 (inactive)	-0.164 (inactive)
C=C(COC)C(=O)CC[C@@H](OC(=O)c1cccnc1)c1cccc(OCCO)c1	-0.209 (inactive)	0.617	-2.53	-4.51 (inactive)	-0.494 (inactive)	2.22 (inactive)
C=CCC(OC(C)=O)[C@@H]1[C@@H](N(Cc2cc3ccccc3o2)C(=O)c2ccc(-c3ccccc3)cc2)c2cc(OCCCO)ccc2N1C(=O)c1ccc2ccccc2n1 (some centres undefined)	-0.341 (inactive)	-0.317	-1.49	-1.34 (inactive)	-0.203 (inactive)	-0.103 (inactive)
COc1ccc([Si](C)(C)[C@H]2[C@H](CCO)O[C@@]3(C(=O)N(Cc4ccccc4)c4ccc(N(C=O)c5ccccc5)cc43)[C@@H]2C)cc1	0.572 (inactive)	0.571	-2.74	-0.799 (inactive)	1.75 (inactive)	1.49 (inactive)

Compound	composite z-score [1]	composite z-score [2]	z-score [3]	z-score [4]	z-score [5]	z-score [6]
Cc1ccc(S[C@]2(C(=O)NC3CC3)CC(=O)N(Cc3cc(C(F)(F)F)cc(C(F)(F)F)c3)[C@@H]2c2ccc(CO)cc2I)cc1	0.102 (inactive)	0.679	0.496	-2.13 (inactive)	0.505 (inactive)	0.924 (inactive)
CCCCC(=C=CC[C@@H](O)c1ccc(OCCO)cc1)C[C@@H](O)c1ccccn1	0.0856 (inactive)	-0.24	-0.979	-5.87 (inactive)	0.784 (inactive)	0.744 (inactive)
CCOC(=O)C1=CC[C@@H](c2ccccc2Cl)N(S(=O)(=O)c2ccc(C)cc2)[C@H]1c1cccc(OC)c1	0.211 (inactive)	0.246	-0.794	-1.18 (inactive)	0.0932 (inactive)	-0.553 (inactive)
COc1ccc(CCNC(=O)[C@@H]2c3ccccc3C(=O)N(CC34CC5CC(CC(C5)C3)C4)[C@H]2c2ccc(CO)cc2)cc1	1.92 (inactive)	0.55	-2.14	-4.4 (inactive)	-0.0198 (inactive)	0.432 (inactive)
COCCOC(=O)N1C(=O)[C@@]2(c3cc(C#CC4(O)CCCCCC4)ccc31)[C@H](C(=O)N1CCc3cc(OC)c(OC)cc3C1)[C@H]1C(=O)O[C@H](c3ccccc3)[C@H](c3ccccc3)N1[C@@H]2c1ccc(O)cc1	0.424 (inactive)	0.762	-1.72	-0.363 (inactive)	0.25 (inactive)	0.81 (inactive)
CCCCCCCCCCC(O)C1C=CC2C(=O)N(C)C(=O)C2N1N1CCCCC1 (centres undefined)	0.0477 (inactive)	0.0634	-0.152	-4.08 (inactive)	0.552 (inactive)	0.303 (inactive)
COc1ccc(CCNC(=O)[C@@]2(Sc3ccc(C)cc3)CC(=O)N(C(C)C)[C@@H]2c2ccc(CO)cc2)cc1	0.117 (inactive)	0.66	-0.302	-3.28 (inactive)	0.0372 (inactive)	-0.0512 (inactive)
C=C(COC)/C(=C/C[C@H](OC(=O)c1ccncc1)c1ccc(OCCO)cc1)c1cc(C(=O)OC)ccc1OC	-0.202 (inactive)	0.667	-3.05	-4.65 (inactive)	0.203 (inactive)	0.159 (inactive)
COc1ccc([Si](C)(C)[C@H]2[C@H](CCn3cc([C@H](O)c4ccccc4)nn3)O[C@@]3(C(=O)N(c4ccccc4)c4ccccc43)[C@@H]2C)cc1	-0.292 (inactive)	0.505	-1.18	-3.4 (inactive)	-0.282 (inactive)	-0.513 (inactive)
C=C(CCCC)/C(=C/C[C@H](OC(C)=O)c1cccc(OCCO)c1)c1cc(C(=O)OC)ccc1OC	0.0894 (inactive)	-0.185	-2.35	-4.24 (inactive)	0.0786 (inactive)	0.307 (inactive)
COCC(=C=CC[C@@H](O)c1ccc(OCCO)cc1)C[C@@H](O)COCc1ccccc1	0.705 (inactive)	0.181	-2.96	-4.15 (inactive)	-0.252 (inactive)	0.483 (inactive)
COCCOC(=O)N1C(=O)[C@@]2(c3cc(C#CCCO)ccc31)[C@H](c1ccccc1OCCO)N1[C@H](c3ccccc3)[C@H](c3ccccc3)OC(=O)[C@H]1[C@@H]2C(=O)N1CCc2cc(OC)c(OC)cc2C1	0.291 (inactive)	0.816	-1.75	0.0237 (inactive)	-0.156 (inactive)	0.0652 (inactive)
C=CCC(OC(C)=O)[C@@H]1[C@@H](N(Cc2cccc3ccccc23)C(=O)c2cccc3ccccc23)c2cc(OCCCO)ccc2N1C(=O)Cc1ccc2ccccc2c1 (some centres undefined)	0.457 (inactive)	-0.716	-1.35	-2.12 (inactive)	0.233 (inactive)	0.42 (inactive)
CN(C)CCCNC(=O)[C@@H]1c2ccccc2C(=O)N(C2Cc3ccccc3C2)[C@H]1c1ccc(CO)cc1	-0.233 (inactive)	0.677	-1.09	0.84 (inactive)	-0.765 (inactive)	-0.961 (inactive)
COC(=O)[C@@]1(Cc2ccc(F)cc2)[C@H]2c3cc(C(=O)N(C)C)n(CCn4cc([N+](=O)[O-])nc4C)c3C[C@H]2CN1C(=O)c1ccccc1	0.128 (inactive)	0.5	0.653	-2.06 (inactive)	0.581 (inactive)	0.197 (inactive)
NCCCC[C@@H]1NC(=O)[C@H]2C[C@@H](C(=O)O)[C@@H](c3cccc(OCCO)c3)N2C1=O	0.505 (inactive)	0.86	-0.0736	6.28 (inactive)	0.0547 (inactive)	-0.62 (inactive)
C=C(CC1([C@@H](NP(=O)(c2ccccc2)c2ccccc2)[C@H]2C[C@@H]2CCN(C(=O)OCC)S(=O)(=O)c2ccc(C)cc2)CC1)c1ccccc1	0.43 (inactive)	0.666	-1.75	-2.18 (inactive)	-0.215 (inactive)	-0.0171 (inactive)

— PubChem BioAssay
